NAD/ADPR ratio data for 114 compounds are collected here from PubChem BioAssay AID1508615 (Milbrandt Lab, Department of Genetics, Washington …, 2020).

Molecules are shown by their SMILES. Screen size: about 1,600 compounds; about 20 (1%) were called active. The sample holds actives, similar compounds and a random draw of the others, so the mix is not that of the screen. Values without a mark were called inactive.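 How the source made its calls: active means ratio of uncleaved NAD to its breakdown product ADP-ribose above 4, meaning the enzyme was inhibited; inactive means the rest.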

Chain of NAD(+) hydrolase SARM1 (Homo sapiens) (Q6SZW1 whole entry, looked up): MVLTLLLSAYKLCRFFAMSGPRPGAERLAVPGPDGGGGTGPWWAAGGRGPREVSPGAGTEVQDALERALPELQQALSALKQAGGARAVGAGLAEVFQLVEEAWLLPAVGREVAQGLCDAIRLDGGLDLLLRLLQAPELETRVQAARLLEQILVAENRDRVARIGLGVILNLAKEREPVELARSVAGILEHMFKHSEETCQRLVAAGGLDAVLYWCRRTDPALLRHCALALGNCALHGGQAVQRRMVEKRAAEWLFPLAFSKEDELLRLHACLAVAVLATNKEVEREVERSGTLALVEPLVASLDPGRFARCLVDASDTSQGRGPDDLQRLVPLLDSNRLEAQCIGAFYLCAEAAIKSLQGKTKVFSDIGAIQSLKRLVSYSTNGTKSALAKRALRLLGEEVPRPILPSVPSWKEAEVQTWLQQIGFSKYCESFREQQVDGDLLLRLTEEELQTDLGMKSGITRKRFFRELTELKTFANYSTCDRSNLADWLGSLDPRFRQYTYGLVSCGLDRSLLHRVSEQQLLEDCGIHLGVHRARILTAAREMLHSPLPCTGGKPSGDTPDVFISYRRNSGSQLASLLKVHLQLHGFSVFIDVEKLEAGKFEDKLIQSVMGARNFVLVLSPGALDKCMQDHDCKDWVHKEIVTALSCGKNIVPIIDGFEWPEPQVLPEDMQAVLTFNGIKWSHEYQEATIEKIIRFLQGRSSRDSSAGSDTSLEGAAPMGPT

This test concerns the target NAD(+) hydrolase SARM1 (Homo sapiens) (UniProt Q6SZW1). Nature of the test: SARM1 TIR NADase inhibitors by HPLC, primary screen, cell lysate, HPLC readout (AID 1508615).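 Further: substrate NAD at 5 µM with 60 min at 37 °C.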 The settings on record: HEK293T SAM-TIR lysate, at 5 µM, hits give high values.
In the case of `CCCCCC(=O)N1CCCC1`, the NAD/ADPR ratio is 3.
With `Cc1ccc(C(C)C)cc1NC(=O)Nc1ccc([N+](=O)[O-])cc1`, the NAD/ADPR ratio was 3.
On to `CSc1cccc(NC(=O)Nc2nc3c(C)cccc3s2)c1`, for which the NAD/ADPR ratio is 3.
As for `O=C(c1ccccc1)C1C(c2ccccc2)C1[N+](=O)[O-]` (centres undefined), the NAD/ADPR ratio is 5.3 (active).
For the compound `CC(=O)Nc1cc(NC(C)=O)ncn1`, the NAD/ADPR ratio is 3.
The figure for `Cc1cc(=O)n2c3c(c4c(cc13)c(CN(C)C)cc(=O)n4C)OC2` is 3; for `C1=CC2(C=C1)OC21CCC2(C=CC3(C2)OC3C2CCCCC2)CC1` (centres undefined) it is 3.
Take `COC(=O)Nc1csc2c1NC(=O)CCCC2`: the NAD/ADPR ratio was 3.
Turning to `Cc1cc2cc3c(=O)[nH]c(=O)cc-3n(CC(O)C(O)C(O)CO)c2cc1C` (centres undefined), the NAD/ADPR ratio is 3.3.
Turning to `NC(=O)Nc1n[nH]c(-c2ccccc2)n1`, the NAD/ADPR ratio is 3.
Consider `O=C(Oc1ccc[nH]c1=O)c1cccc(Cl)c1`, for which the NAD/ADPR ratio is 3.
With `COC1CC(C)C(OC)c2cc(O)cc(c2O)NC(=O)/C(C)=C/C=C\C(C)C(OC(N)=O)/C(C)=C\C(C)C1OC` (centres undefined), the NAD/ADPR ratio is 3.
Take `CCOC(=O)c1ccc2c(c1)NCc1cccc(OC)c1O2`: the NAD/ADPR ratio is 3.
With `CS/C(=C\c1ccc(C(=O)c2ccc(C)cc2)n1C)S(C)=O` (centres undefined), the NAD/ADPR ratio was 3.
For `O=[N+]([O-])c1ccc(NN=C(c2ccccc2)c2ccccc2)nc1`, the NAD/ADPR ratio is 2.8.
With `Cc1cccc(NC(=S)Nc2cccc(C)n2)n1`, the NAD/ADPR ratio was 3.
`CC1(C)SC(C)(C)N(C=O)C1C(=O)O` (centres undefined): the NAD/ADPR ratio is 3.
The figure for `Cn1ncc2c(Nc3ccccc3Cl)nc(Cl)nc21` is 3.
`Cc1ccc(-c2nc(-c3nccc4ccccc34)oc2-c2ccccc2)cc1`: the NAD/ADPR ratio was 3.
For the compound `CN(C)CC1C2CCC(C2)C1O` (centres undefined), the NAD/ADPR ratio was 3.
With `CC1(CN2CCCC2)CCC(NC(=O)C(c2ccccc2)c2ccccc2)C(C)(C)O1` (centres undefined), the NAD/ADPR ratio is 3.
`S=c1c2[nH]cnc2ncn1CCSc1ncnc2nc[nH]c12`: the NAD/ADPR ratio is 3.
Consider `Cc1nc2ccc(Cl)cn2c1[N+](=O)[O-]`, for which the NAD/ADPR ratio is 3.
For the compound `CCCCOc1nc2c(c(=O)n(C)c(=O)n2C)n1C`, the NAD/ADPR ratio was 3.
Consider `C=CCNC(=S)Nc1cccc([N+](=O)[O-])c1`, for which the NAD/ADPR ratio is 3.
For `CCCCOc1ccc(NC(=O)Nc2nnc(C)s2)cc1`, the NAD/ADPR ratio is 3.
For the compound `Cc1nc(N)[nH]c(=O)c1CCCNc1ccc(CCC2(CCl)OCCO2)cc1`, the NAD/ADPR ratio is 3.
As for `Clc1ccc(SCNc2ccccc2Cl)cc1`, the figure is 3; as for `O=C(Nc1ccc(C(=O)O)c(O)c1)c1ccccc1`, 3.
Consider `Cc1ccc(N=Nc2c(N)nn(-c3ccccc3)c2N)cc1`, for which the NAD/ADPR ratio was 3.
`CCC(CO)Nc1nc2ccc(Cl)cc2c2ccccc12` (centres undefined): the NAD/ADPR ratio was 3.
Turning to `Cc1ccc2c(c1)sc1nncn12`, the NAD/ADPR ratio was 3.
Take `S=C1N(c2ccccc2)CN(C2CCCCC2)CN1c1ccccc1`: the NAD/ADPR ratio is 3.
As for `O=c1cc[nH]c2c(Cl)cccc12`, the NAD/ADPR ratio is 3.
The figure for `COc1cc(-c2ccc(NC(=O)NC3CC3)c(OC)c2)ccc1NC(=O)NC1CC1` is 3.
With `O=C1NC(=O)N2CCSC2(Cc2ccccc2)N1` (centres undefined), the NAD/ADPR ratio was 3.
In the case of `Cc1ccc(S(=O)c2ccc([N+](=O)[O-])c3nonc23)cc1` (centres undefined), the NAD/ADPR ratio was 13.2 (active).
Consider `CC(=O)Nc1ccc(Cc2nc3c([nH]2)c(=O)n(C)c(=O)n3C)cc1`, for which the NAD/ADPR ratio is 3.
For `Cc1cccc2c1c1ccc3c(c1n2C)C(=O)C=CC3=O`, the NAD/ADPR ratio was 8.3 (active).
Consider `CN(C)C(=O)c1cccc(COc2ccc(N3C(N)=NC(N)=NC3(C)C)cc2Cl)c1`, for which the NAD/ADPR ratio is 3.
Turning to `CCOC(=O)c1ccc(NC(=O)Oc2cc(C)c(Cl)cc2C(C)C)cc1`, the NAD/ADPR ratio was 3.
For `S=c1nc[nH]c2c1cnn2-c1ccccc1`, the NAD/ADPR ratio is 3.
Take `Cc1cc2c(cc1[N+](=O)[O-])NC(CNC(C)C)CC2` (centres undefined): the NAD/ADPR ratio is 3.
Take `CC(=O)[C@@]1(O)C(C)CC2C3C=C(C)C4=Cc5c(cnn5-c5ccccc5)C[C@]4(C)C3C(O)C[C@@]21C` (some centres undefined): the NAD/ADPR ratio was 3.
For the compound `Cn1ncc2c(Nc3ccccc3Cl)nc(Nc3ccccc3Cl)nc21`, the NAD/ADPR ratio is 3.
As for `O=C(O)CCC(=O)OCCN(Cc1ccc(Oc2ccc([N+](=O)[O-])cc2)cc1)C(=O)C(Cl)Cl`, the figure is 3; as for `NC(N)=NC(=S)Nc1ccc(Cl)cc1`, 3.
As for `NC(=O)CCC(C(=O)O)N1C(=O)C2C3CCC(C3)C2C1=O` (centres undefined), the figure is 3.
As for `Cn1c(=O)c2[nH]c(CCCc3ccc([N+](=O)[O-])cc3)nc2n(C)c1=O`, the NAD/ADPR ratio was 3.
As to `Nc1ccc(C(=O)Oc2ccc([N+](=O)[O-])cc2)cc1`, the NAD/ADPR ratio is 3.
With `CCOC(=O)/C(C#N)=C/c1c[nH]c2ccccc12`, the NAD/ADPR ratio is 3.
Turning to `Oc1ccc(Cc2ccccc2Cl)c(O)c1`, the NAD/ADPR ratio is 3.
On to `C#CCSc1nnnn1-c1ccc(Br)c(C)c1`, for which the NAD/ADPR ratio is 3.
As for `Nc1ncnc2c1ncn2C1C=C(CO)C(O)C1O` (centres undefined), the figure is 3; as for `NC(N)=Nc1nc2ccc([N+](=O)[O-])cc2[nH]1`, 3.
Turning to `CCOC(=O)/C(C#N)=C1\SS/C(=C(/C#N)C(=O)OCC)S1`, the NAD/ADPR ratio was 7.9 (active).
Turning to `Cc1cc(=O)c2cc(C(=O)c3ccccc3)ccc2[nH]1`, the NAD/ADPR ratio is 3.
With `C(=C\c1ccncc1)/c1ccncc1`, the NAD/ADPR ratio was 3.
As for `Cc1c(C(C)(C(=O)O)c2c(C)n(C)c3ccccc23)c2ccccc2n1C`, the NAD/ADPR ratio was 3.
For `CC1CCC(C(C)C)C(NC(=O)c2ccncc2)C1` (centres undefined), the NAD/ADPR ratio was 3.
On to `COc1ccc2nc3cc(Cl)ccc3c(C#N)c2c1`, for which the NAD/ADPR ratio is 3.
Turning to `CN1CN(C)C(c2ccncc2)=C1c1ccncc1`, the NAD/ADPR ratio was 3.
`c1ccn(CCc2ccncc2)c1`: the NAD/ADPR ratio is 3.
Turning to `Cc1cc(NC(=O)c2ccccc2)nc(C)n1`, the NAD/ADPR ratio was 3.
As for `O=C(O)c1ccc(OCCOc2ccccc2)cc1`, the NAD/ADPR ratio is 3.
Turning to `c1ccc(-c2cn3ccccc3n2)cc1`, the NAD/ADPR ratio is 3.
For `Cn1cnc([N+](=O)[O-])c1Sc1ncn[nH]1`, the NAD/ADPR ratio is 3.
`Cc1nc(-c2ccccc2)c(Cc2ccccc2O)c(=O)[nH]1`: the NAD/ADPR ratio is 3.
The figure for `Oc1ccc2ccc3[nH]cnc3c2c1` is 3; for `CCOc1ccc(NC(=O)C2CCCN(C)C2)cc1` (centres undefined) it is 11.2 (active).
For the compound `CC1=C(c2ccccc2)C=NNCC1=O`, the NAD/ADPR ratio is 3.
For the compound `O=[N+]([O-])c1cc2cccnc2c2ncccc12`, the NAD/ADPR ratio was 3.
Consider `C=CCN1CCN(c2ccncc2S(=O)(=O)N2CCN(C)CC2)CC1`, for which the NAD/ADPR ratio is 3.
For the compound `COc1cccc(NC(=S)Nc2ccc(O)cc2)c1`, the NAD/ADPR ratio is 3.
For the compound `S=c1cn[nH]c2ccccc12`, the NAD/ADPR ratio is 3.
Take `COC(=O)C1(C(=O)OC)C2C(=O)C3C(C21)C3(C(=O)OC(C)(C)C)C(=O)OC(C)(C)C` (centres undefined): the NAD/ADPR ratio is 3.
Regarding `CC1(C)CC2(C)OC2C2(C1)N=NC(=Nc1ccccc1)O2` (centres undefined), the NAD/ADPR ratio was 3.
Turning to `Cn1cnc([N+](=O)[O-])c1Sc1nnc(-c2cccnc2)n1C`, the NAD/ADPR ratio was 3.
`Nc1ccc(C(=O)Nc2ccc(Nc3ccncc3)cc2)cc1`: the NAD/ADPR ratio is 3.
With `CCN1CCC(Nc2ccnc3cc(Cl)ccc23)CC1`, the NAD/ADPR ratio is 3.
The figure for `CCOC(=O)/C(C#N)=C/c1cccc(C)c1` is 3; for `CC(O)c1nc2c(c(=O)n(C)c(=O)n2C)n1C` (centres undefined) it is 3.
With `Cc1ccc(NC(=S)NC(=O)c2ccccc2)cc1NC(=S)NC(=O)c1ccccc1`, the NAD/ADPR ratio is 3.
Consider `NC(=O)N/N=C1\CC2CC1C1C=CCC21` (centres undefined), for which the NAD/ADPR ratio is 3.
As for `Cc1nn(-c2ccccc2)c2c1C(c1ccc([N+](=O)[O-])cc1)C(C#N)=C(N)O2` (centres undefined), the figure is 3; as for `CCCCOP(=O)(OCCCC)C1(C)CC(=O)CC(C)(C)C1` (centres undefined), 3.
In the case of `Cc1nc2c(O)cccc2cc1CO`, the NAD/ADPR ratio is 3.
In the case of `Nc1nc(Cl)cc(Nc2ccccc2Cl)n1`, the NAD/ADPR ratio was 3.
`Cc1ccc(N2CCN(CC(O)COc3cccc(C)c3)CC2)cc1` (centres undefined): the NAD/ADPR ratio was 3.
As for `O=C(Nc1ccc(Cl)c([N+](=O)[O-])c1)Nc1nc2ccccc2s1`, the figure is 3.
Regarding `CCOP(=O)(OCC)/C(C#N)=C/c1ccc(-c2ccc(F)cc2F)o1`, the NAD/ADPR ratio is 3.
As for `CC(C)(c1cc(Cl)c(O)c(CN2CCOCC2)c1)c1cc(Cl)c(O)c(CN2CCOCC2)c1`, the figure is 3; as for `Nc1ncnc2c1ncn2C1OC(CO)C(O)C1N` (centres undefined), 3; as for `Oc1ccccc1-c1nc2c3ccccc3c3ccccc3c2[nH]1`, 3.
For `CN(C)c1nc(=NCc2ccco2)ss1`, the NAD/ADPR ratio is 9.7 (active).
Consider `O=c1cc(CO)[nH]nc1CO`, for which the NAD/ADPR ratio was 3.
As for `COc1cccc(/C=C2\CCc3ccccc3C2=O)c1`, the NAD/ADPR ratio was 3.
Consider `Nc1nc(N)nc(C2C=CCCC2)n1` (centres undefined), for which the NAD/ADPR ratio was 3.
`N#CN=C(N)c1ccccc1`: the NAD/ADPR ratio was 3.
For `N/C(CC(=O)Nc1cc(C(F)(F)F)ccc1Cl)=N\O`, the NAD/ADPR ratio is 3.
`Cc1ccc(N=Nc2ccc(C)cc2NC(=O)Nc2ccccc2F)cc1`: the NAD/ADPR ratio was 3.
Take `Cc1nc(N)nc(Nc2ccc(C#N)cc2)c1Br`: the NAD/ADPR ratio was 3.
For the compound `CCOc1nc(OCC)c2cnn(C)c2n1`, the NAD/ADPR ratio is 3.
Consider `COc1cc(CC(=O)C(=O)O)oc(=O)c1`, for which the NAD/ADPR ratio was 3.
Consider `O=C1C(=Nc2cccc(Cl)c2)CC(c2ccc(Cl)cc2)N1c1cccc(Cl)c1` (centres undefined), for which the NAD/ADPR ratio is 3.
On to `Oc1cc(CNC2CCCCC2)c(O)cc1CNC1CCCCC1`, for which the NAD/ADPR ratio was 10.8 (active).
As to `CN(C)C(=S)/N=c1\ssc(=S)n1Cc1ccco1`, the NAD/ADPR ratio was 3.
Consider `Cc1[nH]c(=S)[nH]c(=O)c1CCC1OCCO1`, for which the NAD/ADPR ratio is 3.
Consider `CC12CCC(C(=Nc3ccc(N=C4C(=O)C5(C)CCC4C5(C)C)cc3)C1=O)C2(C)C`, for which the NAD/ADPR ratio was 3.
Turning to `O=C(Oc1ccccc1)c1cccc2cccc(C(=O)Oc3ccccc3)c12`, the NAD/ADPR ratio is 3.
Regarding `CCOc1ccc(NC(=O)N(O)C2(C#N)CCCCC2)cc1`, the NAD/ADPR ratio is 3.
Regarding `CCCCN1CCNC1=S`, the NAD/ADPR ratio was 3.
`O=c1[nH]cnc(CN2CCCCC2)c1O`: the NAD/ADPR ratio is 3.
As for `O=C1OCC/C1=C\OCCCO/C=C1\CCOC1=O`, the NAD/ADPR ratio was 3.
